Assay results reported in PubChem BioAssay (NCATS).
Where “and” joins values, the source holds several entries; their conditions need not be identical. Equal entries are not always repeated. Inconclusive results are not listed. More than one record can exist for a structure, and the calls need not agree. Calls of active or inactive are those of the source. Calls come from the whole dose curve.

How the values were obtained:
[1] = qHTS drug screen for cell cycle checkpoint inhibitors in PARPi-resistant BRCA-mutant ovarian cancer cell lines. (AID 1963452); settings: PEO1/OlaR viability, CellTiter-Glo luminescence, 96 h; for Z-AUC: stronger effect = lower value; note: potency is the fitted concentration of half-maximal effect
Method in brief: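 PEO1, PEO4 and PEO1/OlaR ovarian cancer cells, 600 per well, exposed 96 h at 37C to a dilution series. Viability read by CellTiter-Glo luminescence, normalized to DMSO and empty wells; activity summarized as Z-AUC.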

[2] = qHTS for identification of novel therapeutic agents for treatment of microphthalmiaassociated transcription factor (MiT) renal cell carcinoma (RCC) (AID 1963991); settings: CellTiter-Glo, 48 h, stronger effect = lower value
Method in brief: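 Three TFE3-fusion RCC cell lines (UOK109, UOK124, UOK145), 500 cells/well, were exposed to the 1912-compound MIPE 4.0 library for 48 hours at 37 C. Viability was read by CellTiter-Glo luminescence, normalised to DMSO (100%) and empty wells (0%), with 11-concentration curve fits.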

[3] = measured here: PEO1 parental Z-AUC
[4] = TFE3-RCC UOK109 viability, measured here: UOK109 Z-AUC
[5] = TFE3-RCC viability, measured here: UOK124 Z-AUC
[6] = TFE3-RCC viability, measured here: UOK145 Z-AUC

Row | SMILES | Z-AUC [1] | Z-AUC [1, 3] | Z-AUC ([1]; measured here: PEO4 Z-AUC) | Potency [1] | z-score [2, 4] | z-score [2, 5] | z-score [2, 6]
1 | NC(=O)Nc1cc(-c2ccc(CN3CCOCC3)cc2)sc1C(N)=O | 0.59 (inactive) | 0.476 | 0.41 |  |  |  | 
2 | COc1cccc2c1C(=O)c1c(O)c3c(c(O)c1C2=O)C[C@@](O)(C(=O)CO)C[C@@H]3O[C@H]1C[C@H](N)[C@@H](O)[C@H](C)O1 |  | -2.06 | -1.69 | 219 nM (active) |  |  | 
3 | O=C1NCCc2[nH]c(-c3ccncc3)cc21 | -1.33 (inactive) | -1 | -1.61 |  |  |  | 
4 | C[C@H](CCC(=O)O)[C@H]1CCC2C3C[C@H](O)[C@@H]4C[C@H](O)CC[C@]4(C)C3CC[C@@]21C (some centres undefined) | 0.00585 (inactive) | 0.454 | 0.29 |  | 0.156 | 0.446 | 0.00817
5 | Cn1cc(-c2cnn3c(N)c(Br)c([C@H]4CCCNC4)nc23)cn1 | -0.529 (inactive) | 0.414 and -1.48 | 0.266 and -1.31 | 3470 nM (active) |  |  | 
6 | FC(F)(F)c1ccc(Nc2nc3ccc(Oc4ccnc(-c5ncc(C(F)(F)F)[nH]5)c4)cc3[nH]2)cc1 | -0.52 (inactive) | -0.706 | -1.16 |  |  |  | 
7 | CN(CC(=O)N(Cc1ccc(C2CCCCC2)cc1)c1ccc(C(=O)O)c(O)c1)S(=O)(=O)c1c(F)c(F)c(F)c(F)c1F | 0.87 (inactive) | 0.115 | 0.274 |  |  |  | 
8 | Nc1ccn(C2CO[C@H](CO)O2)c(=O)n1 (some centres undefined) | 0.13 (inactive) | 0.905 | 0.884 |  | 1.41 | 1.05 | 1.04
9 | CC(C)(N)c1ccc(-c2nc3ccccc3nc2-c2ccccc2)cc1 | 0.345 (inactive) | 0.18 | 0.291 |  |  |  | 
10 | Cc1cc(O)c2c(c1)C(=O)c1cccc(O)c1C2=O | -0.855 (inactive) | 0.00192 | -0.281 |  | -0.138 | 0.712 | 0.0822
11 | COc1cc(O)c2c(c1)C1OC1C[C@H](O)[C@H](O)C(=O)C=CC[C@H](C)OC2=O (some centres undefined) | 0.145 (inactive) | -0.101 | -0.574 |  |  |  | 
12 | Nc1cccc2c1C(=O)N(C1CCC(=O)NC1=O)C2=O (centres undefined) | -0.524 (inactive) | -0.0375 | -0.357 |  | 0.502 | 0.0802 | -0.491
13 | Cn1cc(C2=C(c3c4n(c5ccccc35)CCC(CN)C4)C(=O)NC2=O)c2ccccc21 (centres undefined) | 0.936 (inactive) | 1.25 | 1.18 |  |  |  | 
14 | CN1CCc2c(c3ccccc3n2Cc2ccc(C(=O)NO)cc2)C1 | -0.848 (inactive) | -0.74 | -1.03 |  |  |  | 
15 | O=C(O)CCCCC(CCSCc1ccccc1)SCc1ccccc1 (centres undefined) | 1.05 (inactive) | 1.63 | 1.32 |  |  |  | 
16 | COc1ccc(Nc2nccc(NCCO)n2)cc1 | 1.22 (inactive) | 0.748 | 0.763 |  |  |  | 
17 | O=C1NC(O)CCN1[C@@H]1O[C@H](CO)[C@H](O)[C@H]1O (some centres undefined) | -0.827 (inactive) | -1.1 | -1.36 |  | 0.896 | 0.732 | 0.58
18 | Cc1cncc2cccc(S(=O)(=O)N3CCCN(C(=O)CN)C[C@@H]3C)c12 | -0.369 (inactive) | -0.0744 | -0.172 |  | 1.38 | 0.196 | 0.7
19 | NC(=O)N1CCC(CC(=O)N2CCC([C@H]3c4ncc(Br)cc4CCc4cc(Cl)cc(Br)c43)CC2)CC1 | -0.923 (inactive) | -0.883 | -0.991 |  |  |  | 
20 | C[C@@H]1CC[C@@]2(OC1)OC1CC3C4CC=C5CC(O)CCC5(C)C4CCC3(C)C1[C@@H]2C (some centres undefined) | 0.426 (inactive) | 0.314 | 0.526 |  | 0.586 | 0.304 | 0.634
21 | Oc1cc(-c2nc(-c3ccccc3)[nH]c2-c2ccncc2)ccc1Cl | -0.516 (inactive) | -0.935 | -1.11 |  |  |  | 
22 | CCCc1nc(C(C)(C)O)c(C(=O)O)n1Cc1ccc(-c2ccccc2-c2nn[nH]n2)cc1 | 0.227 (inactive) | 0.788 | 1.03 |  | 1.09 | 0.526 | 0.646
23 | Cc1noc(-c2ccc(CSCCC(=O)O)cc2)c1NC(=O)OC(C)c1ccccc1Cl (centres undefined) | -0.506 (inactive) | -0.869 | -0.91 |  | -0.684 | 0.0534 | 0.402
24 | Cc1ccccc1C(=O)Nc1ccc(C(=O)N2CCCC(O)c3cc(Cl)ccc32)c(C)c1 (centres undefined) | -0.543 (inactive) | -0.255 | 0.00137 |  | -0.031 | 0.501 | 0.525
25 | CC(Oc1ccc(O)cc1)(P(=O)(O)O)P(=O)(O)O | 0.474 (inactive) | 0.34 | 0.383 |  | 0.171 | 0.237 | 0.233
